Screening data from PubChem.
An excerpt weighted towards active compounds, which were near 4.6% of everything screened.
PfHsp90 yeast 2: reduces growth (ATP signal) of yeast expressing P. falciparum Hsp90; S. cerevisiae expressing PfHsp90, BacTiter-Glo ATP, 48 h; yeast lacking PDR1 and PDR3 efflux regulators; inhibition, % at 9.4 µM; hit rate 0.32% among 310,000; AID 504621;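 active means every replicate shows inhibition above about 80%, whatever the replicate mean, limit read from the data; inconclusive means mean inhibition reaches the set limit but some replicate falls short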
tim10-1 inh: tim10-1 yeast growth inhibition | S. cerevisiae tim10-1 ts strain growth, BacTiter-Glo, 24 h | inhibition, % at 20 µM | hit rate 2.2% among 330,000 | AID 463190;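 active means inhibition of at least 40%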;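 further: mutant grown at 25 °C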
tim23-1 inh: growth inhibitors of tim23-1 mutant yeast; inhibition, % at 20 µM; S. cerevisiae tim23-1 growth, BacTiter-Glo luminescence, 24 h; hit rate 1.3% among 330,000;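 active means growth inhibition of the mutant yeast at or above 50%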;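 further: temperature-sensitive mutant grown at 25 °C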
SKKanGAS inh: SKKanGAS growth inhibition | S. pyogenes SKKanGAS, kanamycin growth, BacTiter-Glo, 6 h | inhibition, % at 7.5 µM | hit rate 1.3% among 300,000;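 active means mean replicate score, as percent of positive control median, at least 50; inconclusive means mean below 50 but one replicate at or above 50; inactive means mean and every replicate below 50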;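 further: strain carries kanamycin resistance gene driven by streptokinase promoter and grows in 40 µg/ml kanamycin; loss of luminescence reflects streptokinase promoter inhibition or plain growth inhibition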
TIM10 inh: inhibits growth of TIM10 yeast strain. hit rate 1.4% among 330,000. AID 463195. S. cerevisiae TIM10 strain growth, BacTiter-Glo luminescence, 24 h. inhibition, % at 10 µM;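 active means inhibition of 40% or more at the single tested concentration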;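 further: wild-type TIM10 isogenic control strain grown at permissive 25 °C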
NLRP3 yeast inh: NALP3 inhibition in yeast. inhibition, % at 10 µM. AID 2825. hit rate 0.39% among 330,000. Yeast reconstituted NLRP3/ASC/caspase-1, beta-gal luminescence, 24 h;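 active means inhibition of 50% or more; inactive means inhibition below 50%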
tim10-1 confirm: tim10-1 yeast growth inhibition, confirmed; S. cerevisiae tim10-1 ts strain growth, BacTiter-Glo, 24 h; AID 463213; inhibition, % at 20 µM; hit rate 56% among 7,400; shares compounds with tim10-1 inh;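 active means inhibition of yeast growth at or above a set limit in either of two repeat tests at 20 µM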;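 further: tim10-1 mutant grown at permissive 25 °C to find synthetic lethal compounds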
Of the large screens only hits and unclear results are named; the others gave an inactive call (follow-up assays come after a bar, where shown).

Cc1cc(C(=O)Nc2ccc(C#N)cc2)on1	none
N/C(=N\OC(=O)c1cccc([N+](=O)[O-])c1)c1ccccn1	tim10-1 inh 41.6 | tim10-1 confirm inactive
Cc1ccc(N2CCN(Cc3ccccc3)CC2=O)c(C)c1	none
CC(C)(C)n1nnnc1C(c1cccs1)N(Cc1ccccc1)Cc1cccnc1 (configuration not stated)	none
Cc1ccc(-c2cc(-c3ccco3)c3c(N)c(C(=O)NN)oc3n2)cc1	none
CCOc1ccc(C(=O)/C=C/c2cc(OC)c(OC)c(OC)c2)cc1	tim10-1 inh 45 | tim10-1 confirm inactive
O=C(NCC(=O)N1CCN(S(=O)(=O)c2cccs2)CC1)c1ccc(Cl)cc1	none
O=C(CC1SC(=O)N(c2ccccc2)C1=O)Nc1ccccc1 (configuration not stated)	none
C=CCOC(=O)C(C#N)c1nc2ccccc2nc1N1CCCC1 (configuration not stated)	tim10-1 inh 40.6 | tim10-1 confirm inactive
COc1ccc(C(=O)Nc2nc3cc4c(cc3s2)OCO4)c(OC)c1	none
Cc1nc2sccn2c(=O)c1S(=O)(=O)N1CCN(c2cccc(C(F)(F)F)c2)CC1	tim10-1 inh 41.8 | tim10-1 confirm inactive
S=C(NCC1CCCO1)Nc1ccc(Cl)c(Cl)c1 (configuration not stated)	tim10-1 inh 41.3 | tim10-1 confirm inactive
C[C@H](NS(=O)(=O)OCC(Cl)(Cl)Cl)C1CC1c1ccccc1 (some centres not stated)	none
O=C(Nc1cc(S(=O)(=O)N2CCCCC2)ccc1N1CCCCC1)c1ccncc1	none
Cc1cccc(C2=NN(c3ccc(Br)cc3)[C@@H](C(=O)N3CCOC3=O)[C@@H]2c2ccc(F)cc2)c1	none
Cc1cc(C(=O)Nc2ccc3[nH]ccc3c2)no1	none
CCN(Cc1ccccc1)S(=O)(=O)c1ccc(C(=O)N(CCCN(C)C)c2nc3cc4c(cc3s2)OCCO4)cc1	tim10-1 inh 46 | tim10-1 confirm inactive
CCCCCCCCNC(=O)/C(C#N)=C/c1ccc2c(c1)OCCO2	none
CCN(CC)C(=O)c1ccc(COc2ccccc2Cl)cc1	tim10-1 inh 42 | tim10-1 confirm inactive
O=C(CC1C(=O)NCCN1Cc1cccc(F)c1F)NCCCC1CCCC1 (configuration not stated)	none
Nc1cccc(Oc2ccc([N+](=O)[O-])cc2)c1	none
O=C(/C=C\c1ccccc1)NCC(=O)N/N=C/c1ccc(O)cc1O	none
C=CCn1c(SCc2ccc(C#N)cc2)nnc1-c1cccc(Cl)c1	tim10-1 inh 46 | tim10-1 confirm inactive
O=[N+]([O-])c1ccc2c(c1Nc1ccccc1Cl)=NC1(CCCCC1)N=2	none (no result: PfHsp90 yeast 2)
Cc1nc(Nc2ccc(Cl)cc2Cl)sc1C(=O)Nc1ccccc1	tim10-1 inh 47 | tim10-1 confirm 31
O=C(CCNS(=O)(=O)c1ccc(Cl)cc1)N1CCCCCC1	none
O=C(Nc1ccc(Cl)cn1)c1ccc2ccccc2n1	none
CCOC(=O)C1CN(S(=O)(=O)c2cccc(C(F)(F)F)c2)c2cc(CC(=O)OC)ccc2O1 (configuration not stated)	tim10-1 inh 46.5 | tim10-1 confirm inactive
COc1ccc(C(C(=O)NCC2CCCO2)N(C(=O)c2snc(C(N)=O)c2N)c2ccc(C)cc2)cc1OC (configuration not stated)	none
O=C(c1cc2ccccc2cc1O)N1CCN(c2cccc(Cl)c2)CC1	tim10-1 inh 47.0 (no result: PfHsp90 yeast 2) | tim10-1 confirm 30.1
Cc1ccc(S(=O)(=O)/N=C2\C=C(Nc3cccc(C(=O)O)c3)C(=O)c3ccccc32)c(C)c1	tim10-1 inh 44, SKKanGAS inh 69 | tim10-1 confirm inactive
O=C(Nc1ccc(C2SCCS2)cc1)c1ccccc1	none (no result: PfHsp90 yeast 2)
O=C(CCN1CCN(c2ccccc2F)CC1)c1ccc(Br)cc1	none
COC(=O)Cc1cc(=O)oc2cc(O)ccc12	none
CC1(C)CC(=O)C2=C(C1)N=C1c3ccccc3C(=O)C1C2c1ccc(Cl)cc1 (configuration not stated)	tim10-1 inh 44, SKKanGAS inh 50 | tim10-1 confirm 31
CCc1cc2c(NCc3ccccc3)nc(C)nc2s1	tim10-1 inh 48.5 | tim10-1 confirm inactive
O=C(c1ccncc1)N1CCN(c2ccc(F)cc2)CC1	none
CC(C)(C)n1nnnc1C(c1cccnc1)N(Cc1ccccc1)Cc1cccs1 (configuration not stated)	tim10-1 inh 56 | tim10-1 confirm 33
COc1ccc(-c2nn(-c3ccccc3)cc2CNC[C@H]2O[C@@H](n3cnc4c(N)ncnc43)[C@H](O)[C@@H]2O)cc1	none (no result: SKKanGAS inh)
CC1(C)Cc2ccccc2-c2n[nH]c(=S)n21	tim10-1 inh 56 | tim10-1 confirm inactive
C/C(=N\Nc1ccc(S(=O)(=O)N2CCCCC2)cn1)c1ccc(O)cc1	none (no result: PfHsp90 yeast 2, SKKanGAS inh)
Cc1ccn2cc(-c3cccc(S(=O)(=O)N4CCCCC4)c3)nc2c1	tim10-1 inh 48 | tim10-1 confirm inactive
Cc1cc(C)nc(NC(=S)Nc2cccc(F)c2)c1	tim10-1 inh 40.5 | tim10-1 confirm inactive
CCSc1nnc(NC(=O)c2cccc(OCc3c(C)noc3C)c2)s1	none (no result: PfHsp90 yeast 2) | tim10-1 confirm inactive
COCCN1CN(S(=O)(=O)c2ccccc2)c2nc3ccccc3nc21	none
CCCCc1ccc(NC(=S)NCC2CCCO2)cc1 (configuration not stated)	tim10-1 inh 45.1 | tim10-1 confirm 33.5
CC(=O)Nc1nc(SCC(=O)Nc2nnc(C)s2)[nH]c(=O)c1NC(=O)c1cccs1	none (no result: PfHsp90 yeast 2)
CCCc1nnc2c(N(C)S(=O)(=O)c3ccc(C)cc3)nc3ccccc3n12	tim10-1 inh 40 | tim10-1 confirm inactive
N/C(=N\OC(=O)Cc1ccc(-c2ccccc2)cc1)c1cccnc1	tim10-1 inh 47 | tim10-1 confirm 39
Cc1ccc(/C(C#N)=C\c2ccc(N3CCOCC3)o2)cc1	none
CCOC(=O)N1CCN(C(=O)c2ccc3nc(N4CCCCC4)sc3c2)CC1	none
CC(C)n1c(O)c(N=NC(=O)Cn2ccc(C(F)(F)F)n2)c2ccccc21	tim10-1 inh 44 | tim10-1 confirm inactive
CCOC(=O)c1sc2nc3c(cc2c1N)COC(C)(CC)C3 (configuration not stated)	tim10-1 inh 43 | tim10-1 confirm inactive
